This is a sample that favours compounds with a hit; in the whole collection about 2.7% have one here.
Akt phos inh: HTS Assay for Inhibitors of Akt Phophorylation: Primary Screen; Neuro2A IGF-stimulated pAkt S473 HTRF, 20 min; stronger effect = lower value; activity change, % for hits at 50 µM; 360,000 compounds, 0.32% hits; AID 651550, 2012; in the data active means activity change below about -80%; inconclusive means mostly about -51% to -80%; further: on the % scale 0 is the no-effect control and ±100 the full control effect
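Neuro2A cells in DMEM with 0.5% FBS, overnight at 37 deg C, given compound at single 50 µM final, then IGF (6 nM final) for 20 min at 37 deg C. Lysed; phospho-Akt Ser473 by HTRF after 24 h, 665/615 ratio.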
gsp antag: qHTS for Antagonists of gsp, the Etiologic Mutation Responsible for Fibrous Dysplasia/McCune-Albright Syndrome: qHTS | gsp-mutant cells, cAMP HTRF, 30 min | AID 624288, 2012 | 340,000 compounds, 0.4% hits | Potency, µM (highest dose often 76.9 µM), inactives show top-dose activity change, negative = inhibition, hits mostly inhibitors; calls by dose curve; cell line not stated here;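 further: intracellular cAMP measured with PDE inhibitor Ro 20-1724 present during compound exposure; potency means the concentration at half of the fitted maximal effect; on the % scale 0 is the no-effect control and ±100 the full control effect; nearly all actives have a fitted effect of over 65% in size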
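G418-selected cells were plated in DMEM/10% FBS for 16-24 h at 37C, then treated with compounds plus the PDE inhibitor […] (300 uM solution added) for 30 min at 37C. Intracellular cAMP was measured by HTRF after 30 min lysis at room temperature.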
gsp agonist: qHTS for Agonist of gsp, the Etiologic Mutation Responsible for Fibrous Dysplasia/McCune-Albright Syndrome: qHTS. gsp mutant cells, cAMP HTRF, 30 min. Potency, µM (doses to about 76.9 µM), for the others: at the top dose activation (cAMP increase), hits mostly activators. 340,000 compounds, 0.13% hits; active means well fitted activation curve with a large enough effect; inconclusive means small, poorly fitted or top-dose-only effect, or another doubt; inactive means no such curve, though single readings can be large or run the other way; cell line not stated here;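 further: phosphodiesterase inhibitor Ro 20-1724 added with compounds to block cAMP breakdown; potency means the concentration at half of the fitted maximal effect; nearly all actives have a fitted effect of over 60% in size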
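Cells stably selected in G418 were plated at 2000/well, grown 16-24 hr, then given compounds in DMSO with the PDE inhibitor […] (300 uM solution added) for 30 min at 37C; cAMP was read by HTRF.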
RXFP1 agonist: qHTS Assay for Agonists of the Relaxin Receptor RXFP1 | Potency, µM (highest dose often 57.5 µM), for the others: at the highest dose activation, usual class: activators | HEK293T-RXFP1 cAMP TR-FRET, 30 min; response scale: percent of porcine relaxin response, buffer zero | AID 2676, 2010 | Relaxin receptor 1 (Homo sapiens), Q9HBX9 | 370,000 compounds, 0.3% hits; active means well fitted activation curve with a large enough effect; inconclusive means small, poorly fitted or top-dose-only effect; further: potency means the concentration at half of the fitted maximal effect; on the % scale 0 is the no-effect control and ±100 the full control effect; nearly all actives have a fitted effect of over 60% in size
Target sequence (Q9HBX9 whole entry, looked up): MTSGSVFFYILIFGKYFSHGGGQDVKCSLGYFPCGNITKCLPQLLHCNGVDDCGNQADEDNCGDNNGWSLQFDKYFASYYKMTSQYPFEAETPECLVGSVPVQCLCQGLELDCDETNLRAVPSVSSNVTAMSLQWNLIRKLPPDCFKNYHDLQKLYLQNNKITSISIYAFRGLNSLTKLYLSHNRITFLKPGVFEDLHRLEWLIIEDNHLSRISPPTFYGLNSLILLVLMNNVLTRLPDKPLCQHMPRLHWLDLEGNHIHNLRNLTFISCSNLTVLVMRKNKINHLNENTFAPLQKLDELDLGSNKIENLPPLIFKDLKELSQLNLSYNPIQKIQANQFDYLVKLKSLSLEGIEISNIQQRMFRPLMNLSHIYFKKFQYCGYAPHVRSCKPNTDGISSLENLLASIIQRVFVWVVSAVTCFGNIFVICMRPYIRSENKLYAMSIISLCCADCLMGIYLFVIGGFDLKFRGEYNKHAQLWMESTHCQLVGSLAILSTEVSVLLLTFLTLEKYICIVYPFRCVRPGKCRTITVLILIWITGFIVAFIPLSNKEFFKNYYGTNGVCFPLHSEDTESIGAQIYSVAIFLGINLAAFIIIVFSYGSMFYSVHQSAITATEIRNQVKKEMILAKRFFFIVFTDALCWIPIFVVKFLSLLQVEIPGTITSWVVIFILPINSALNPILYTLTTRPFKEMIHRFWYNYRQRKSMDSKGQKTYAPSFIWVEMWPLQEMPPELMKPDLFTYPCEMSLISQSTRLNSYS
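HEK293 cells stably expressing RXFP1, treated 30 min at 37C with compounds plus PDE4 inhibitor Ro 20174; cAMP measured by HTRF TR-FRET. Normalized to buffer and 29 nM porcine relaxin; EC50 by Hill fit.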
RXFP1 antag: qHTS Assay for Antagonists of the Relaxin Receptor RXFP1; Relaxin receptor 1 (Homo sapiens), Q9HBX9; HEK293-RXFP1, relaxin-stimulated cAMP HTRF, 30 min; stronger effect = lower value; activity change, negative = inhibition, % at 57.5 µM; 350,000 compounds, 0.59% hits;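 active means activity change of -60% or lower, but not beyond a set lower limit; inconclusive means change between -60% and -40%, or beyond the set limit; inactive means change above -40%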; further: on the % scale 0 is the no-effect control and ±100 the full control effect
ClpP mod: qHTS Assay for Activators of ClpP; purified B. subtilis ClpP, FRET peptide cleavage, 20 min; Potency, µM (titrated, usually from 57.5 µM), without a hit: at the highest dose activity change, negative = active; ATP-dependent Clp protease proteolytic subunit (Bacillus subtilis (strain 168)), P80244; 340,000 compounds, 1.9% hits; active means well fitted falling curve with a large enough effect; inconclusive means small, poorly fitted or top-dose-only effect; inactive means no such curve, though single readings can be large or run the other way; further: potency means the concentration at half of the fitted maximal effect; the source files actives as falling curves though it sought activators and does not explain the sign; nearly all actives have a fitted effect of over 65% in size
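FRET quenching reversal measured ClpP activation: 10 microg/mL B. subtilis ClpP at pH 8 with the FRET-FV decapeptide, read at 430 nm after 320 nm excitation. The 20-min minus 0-min signal was scaled between DMSO/no-enzyme wells and ADEP (5.8 microM final).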
* hit, by the source's call; i = inactive; ? = inconclusive; . = no result shown; [ ] = remark or other dose.

SMILES | Akt phos inh | gsp antag | gsp agonist | RXFP1 agonist | RXFP1 antag | ClpP mod
COc1ccc(-c2ncccc2O)cc1 | i | 5.7% | -2.7% | 1.4% | 3.7 | 25.1µM*
COC(=O)c1ccc(NC(C)=O)cc1OC | . | . | . | . | -10.6 | .
O=C(NCCc1cccs1)c1ccc(Cn2c(SCc3ccc(F)cc3)nc3cccnc32)cc1 | . | . | . | 6.7% | -23.0 | 25.1µM*
CC1(C)Cc2c(sc3c2c(=N)n(Cc2ccco2)c(=O)n3CC(=O)Nc2cccc(Cl)c2)CO1 | -122.3%* | -10.1%[15.4 µM] | -9.9% | -1.1% | -13.5 | -9.2%
Cc1ccc(CNS(=O)(=O)c2c(C)nc3sc(C)cn3c2=O)cc1 | . | . | . | 0.5% | 7.8 | 28.2µM*
Cc1cn([C@H]2C[C@H](O)[C@@H](/C=C/C(=O)NCCC(C)C)O2)c(=O)[nH]c1=O | i | . | . | . | . | -1.3%
COc1ccc(-c2nc(CSCC(=O)NCc3ccc4c(c3)OCO4)c(C)o2)cc1OC | i | -9.9% | -32.5% | 0.3% | 5.3 | -15.3%
Cc1ccc(C(=O)Nc2ccc(Br)cc2)cc1S(=O)(=O)Nc1ccccn1 | i | -11.6% | -0.7% | 3.3% | -11.0 | 28.2µM*
O=C(CNC1C(=O)Nc2ccccc21)Sc1ccccc1 (configuration not stated) | -111.3%* | 4.2% | -40.7% | -0.7% | -2.6 | 1.7%
Cc1ccc(C)c(N2CCN(C(=O)C34CC5CC(C3)CC(n3nnc(C)n3)(C5)C4)CC2)c1 | i | 39.8µM* | -2.9%[15.4 µM] | -2.7% | ? | 0.2%
COc1ccc2c3c(c(=O)oc2c1)C1O[C@](CCCCN2C(=O)c4ccccc4C2=O)(Cc2cc(OC)c(OC)cc21)O3 | . | . | . | 2.9%[11.5 µM] | . | .
N=c1c2c(-c3ccccc3)c(-c3ccccc3)n(Cc3ccco3)c2ncn1CCCn1ccnc1 | i | -1.1% | -0.2% | 2.0% | -14.8 | 1.6%
COc1cc(Nc2nc(SCc3ccccc3F)nc3ccccc23)cc(OC)c1 | . | . | . | 7.0% | -21.9 | ?
COc1ccccc1NC(=O)Cn1cnc2c(nc3n2CCCCC3)c1=O | i | 9.8% | 20.0% | 6.9% | 6.3 | -0.1%
Cc1cccc2cc(C#N)c(SCC(=O)NCc3cccs3)nc12 | i | -4.9% | ? | 12.6µM* | 1.4 | -1.4%
CCOC(=O)CSc1nc(=O)n2ccc(C)cc2n1 | i | -5.2% | ? | 15.8% | -71.9* | .
CCOC(=O)N1CCN(C(=O)c2cc3c(s2)-c2ccccc2OC3)CC1 | i | -6.1% | 14.4% | ? | . | 3.9%
CCOC(=O)C1=C(C)N=C2SC(C)C(=O)N2C1c1ccc(OC(C)=O)c(OC)c1 (configuration not stated) | -103.9%* | 11.4% | -17.8% | 2.4% | 4.1 | -1.2%
O=S(=O)(Nc1ccc(Cl)cc1)c1cccc(S(=O)(=O)c2ccc(Cl)c(Cl)c2)c1 | . | . | . | 4.8% | . | 1.5%
Cc1ccc(CNC(=O)c2ccc(Cn3c(SCc4ccc(F)cc4)nc4cccnc43)cc2)o1 | . | . | . | 3.2% | -27.2 | 28.2µM*
Cc1ccc(C(=O)Nc2ccccc2)cc1S(=O)(=O)Nc1ccc(Br)cc1 | . | . | . | 0.8% | -33.5 | -4.9%
COCCCNC(=O)CN1C(=O)c2c(c3ccccc3n2C)C1c1ccc(OC)cc1 (configuration not stated) | . | . | . | 0.6% | -7.0 | 31.6µM*
O=C(NCc1ccccc1)N1CCC(n2cnc3cc(F)ccc32)CC1 | -112.3%* | -10.9% | -13.0% | -0.1% | -1.3 | -0.6%
O=C(Nc1ccc2nc(-c3ccccc3)[nH]c2c1)c1ccco1 | i | -28.3% | -32.8% | 0.2% | -6.0 | 28.2µM*
C=C1c2cc3c(cc2NC(=S)N1Cc1ccccc1)OCO3 | i | -9.9% | -2.6%[15.4 µM] | -0.2% | -1.5 | .
SMILES | Akt phos inh | gsp antag | gsp agonist | RXFP1 agonist | RXFP1 antag | ClpP mod
Nc1nonc1C(=O)NCCN=Cc1cc(Cc2ccccc2)cc(Br)c1O | i | -15.9% | 0.0% | 2.0% | -73.0* | -1.3%
CCOC(=O)Cc1cc(=O)n2[nH]c(-c3ccccc3)cc2n1 | i | -6.1% | -0.7% | -0.1% | 9.9 | 28.2µM*
CCn1cc2nc(SCC(=O)Nc3ccc(C)cc3C)n(Cc3ccc(C)cc3)c(=O)c2n1 | . | . | . | 5.6% | -9.5 | 0.3%
COc1ccc(S(=O)(=O)N2CCN(C(c3ccccc3)c3ccccc3)CC2)cc1NC(C)=O | i | 16.0% | -11.1% | ? | 0.5 | 0.3%
O=C(Oc1coc(CSc2nnc(NC(=O)C3CC3)s2)cc1=O)c1ccccc1 | i | 7.3% | 8.1% | 0.7% | 18.1 | -0.3%
O=C(O)CC(=O)NC12CC3CC(CC(C3)C1)C2 | i | 0.0% | 12.7% | -0.1% | 11.7 | 0.7%
Nc1nonc1C(=O)NCCN=Cc1ccccc1O | i | 6.4% | 3.8% | 4.5% | -6.3 | -1.6%
CNCCCOc1ccc(Cl)cc1C(C)(C)C | i | 21.1% | 16.5% | 3.0% | -85.2* | .
Cc1cccc(CNC(=O)CCCN2C(=O)CCn3nc(-c4cn(C)c5ccccc45)cc32)c1 | . | . | . | -1.1% | -8.0 | -11.9%
CCCn1c(=O)n(-c2ccccc2Cl)c(=O)c2sc3ccccc3c21 | . | . | . | 3.8% | . | 4.4%
Cc1ccc2c(c1)c1c(c(=O)n(Cc3ccccc3)c(=O)n1Cc1ccccc1F)n2C | . | . | . | -0.1% | . | ?
N#Cc1ccc(C(C(=O)NC2CCCCC2)n2c(=O)c(-c3ccccc3)nc3ccccc32)cc1 (configuration not stated) | i | . | . | . | . | ?
COC(=O)c1c(-c2cccs2)csc1NC(=O)COc1ccc(C(C)C)cc1 | . | . | . | 11.2% | -20.9 | 28.2µM*
CCc1ccc(NC(=O)c2ccc(-n3cncn3)c([N+](=O)[O-])c2)cc1 | i | 50.1µM* | 8.9% | 1.6% | -20.6 | 0.7%
O=CN1CCN(C2CC(=O)N(c3ccc(Br)cc3)C2=O)CC1 (configuration not stated) | i | 12.0% | ? | -1.2% | -9.3 | 35.5µM*
Cc1cnn(C(=S)NCC2CCCO2)c1 (configuration not stated) | -102.7%* | 6.7% | 4.2% | 0.6% | -1.2 | -4.8%
Cc1cc(=O)oc2cc(OC(C)C(=O)Nc3ccc(C(N)=O)cc3)ccc12 (configuration not stated) | i | -1.5% | -2.1% | 3.5% | 9.3 | 4.4%
CC(=O)c1c(N2CCN(c3ccc(F)cc3)CC2)nc(=S)n(Cc2ccccc2)c1C | i | -7.5% | -27.2% | 4.3% | 11.0 | 25.1µM*
COC(=O)[C@]12CCCCC=C1N(Cc1ccco1)C(=O)[C@H](CC(=O)N1CCOCC1)C2 | i | . | . | . | . | 0.0%
O=C(NNC(=O)c1ccc([N+](=O)[O-])cc1C(=O)O)c1ccncc1 | i | -6.2% | 39.5%[15.4 µM] | -1.3% | -2.4 | -0.6%

Compound activity: PubChem, National Center for Advancing Translational Sciences (NCATS)
